From PubChem BioAssay (NCI)
The panel holds about 79,000 compounds, 15% with a hit somewhere; the sample as a whole holds those more often. The source made the active and inactive calls. Cut-off read from the data, not from the text of the source: active = growth inhibition above about 70%; inactive = the rest.

Columns and labels:
[1] = NCI Yeast Anticancer Drug Screen. Data for the wt1 strain (AID 149);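 note: 0% = growth of vehicle-treated wt1 cultures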; conditions: S. cerevisiae wt1 strain (SPY 50644) growth inhibition, active compounds read high
Method in brief: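 wt1 yeast, compound-treated; % growth inhibition vs vehicle control.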

[2] = NCI Yeast Anticancer Drug Screen. Data for the rad50EPP+ strain (AID 151);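 note: 0% = growth of vehicle-treated control cultures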; conditions: S. cerevisiae rad50 mutant strain, active compounds read high
Method in brief: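 Yeast strain carrying rad50 alteration (rad50EPP+) exposed to compounds; growth inhibition measured relative to vehicle-treated controls.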

[3] = NCI Yeast Anticancer Drug Screen. Data for the rad50 strain (AID 155);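 note: 0% = growth of vehicle-only cultures of the same strain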; conditions: S. cerevisiae rad50 strain growth inhibition, active compounds read high
Method in brief: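 Genetically altered yeast (DNA repair pathway); compound treatment; growth inhibition vs vehicle ctrl.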

[4] = NCI Yeast Anticancer Drug Screen. Data for the mec2-1 strain (AID 157); conditions: S. cerevisiae mec2-1 strain, active compounds read high
Method in brief: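 mec2-1 yeast strain, carrying an alteration in DNA damage repair or cell cycle control, was exposed to compounds; growth inhibition was measured relative to vehicle-treated controls.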

[5] = NCI Yeast Anticancer Drug Screen. Data for the rad14 strain (AID 159);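 note: 0% = growth of vehicle-treated control cultures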; conditions: S. cerevisiae rad14 strain growth inhibition, active compounds read high
Method in brief: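 Test compounds were applied to a repair-deficient yeast strain. Its growth was then compared with that of cultures given vehicle alone, and inhibition was expressed relative to those controls.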

[6] = NCI Yeast Anticancer Drug Screen. Data for the sgs1 mgt1 strain (AID 161);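 note: 0% = growth of cultures given vehicle only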; conditions: S. cerevisiae sgs1 mgt1 strain, active compounds read high
Method in brief: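 Compounds are added to genetically altered yeast, and growth is compared with cultures given vehicle alone to give percent inhibition.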

[7] = NCI Yeast Anticancer Drug Screen. Data for the CLN2oe strain (AID 163);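 note: 0% = growth of vehicle-only control cultures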; conditions: S. cerevisiae CLN2oe strain, active compounds read high
Method in brief: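 Yeast cells carrying a defined cell-cycle control alteration were exposed to test compounds. Growth inhibition was scored against vehicle-treated control cultures.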

[8] = NCI Yeast Anticancer Drug Screen. Data for the cln2 rad14 strain (AID 165);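 note: 0% = growth equal to vehicle treated cultures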; conditions: S. cerevisiae cln2 rad14 strain, active compounds read high
Method in brief: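 Yeast carrying cln2 and rad14 alterations (cell cycle control and DNA damage repair) were exposed to compounds. Growth inhibition was measured against vehicle-treated controls.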

[9] = NCI Yeast Anticancer Drug Screen. Data for the bub3 strain (AID 167); conditions: S. cerevisiae bub3 mutant strain, active compounds read high
Method in brief: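 Yeast carrying a defined mutation is treated with each compound, and growth is compared with that of vehicle-exposed cells to give inhibition.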

[10] = NCI Yeast Anticancer Drug Screen. Data for the wt2 strain (AID 169);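 note: 0% = growth of vehicle-treated yeast cultures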; conditions: S. cerevisiae wt2 strain growth inhibition, active compounds read high
Method in brief: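 Yeast cells were exposed to test compounds, and growth inhibition was measured relative to vehicle-treated controls.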

[11] = NCI Yeast Anticancer Drug Screen. Data for the sgs1 strain (AID 173);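 note: 0% = growth of vehicle-only control cultures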; conditions: S. cerevisiae sgs1 mutant, active compounds read high
Method in brief: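 Yeast mutant strains carrying defined defects in DNA damage repair or cell cycle control were exposed to test compounds. Growth inhibition was scored against vehicle-treated controls.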

[12] = NCI Yeast Anticancer Drug Screen. Data for the mlh1 rad18 strain (AID 175); conditions: S. cerevisiae mlh1 rad18 strain growth inhibition, active compounds read high
Method in brief: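 Growth inhibition of the yeast strain was measured after compound exposure and expressed relative to vehicle-treated controls. The strain carries defined defects in DNA damage repair.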

[13] = NCI Yeast Anticancer Drug Screen. Data for the rad18 strain (AID 177); conditions: S. cerevisiae rad18 mutant growth inhibition, active compounds read high
Method in brief: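 Yeast carrying a defined DNA damage repair alteration were exposed to compounds. Growth inhibition was expressed relative to vehicle-treated controls.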

[14] = NCI Yeast Anticancer Drug Screen. Data for the mlh1 strain (AID 171);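 note: 0% = growth of vehicle-treated control cultures of the same strain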; conditions: S. cerevisiae mlh1 strain growth inhibition, active compounds read high
Method in brief: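 Yeast carrying a defined genetic alteration in DNA damage repair or cell cycle control were exposed to test compounds. Growth inhibition was measured relative to vehicle-treated controls.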

[15] = at 5.0 µM (retest, dose inferred, filed as 0.5)
[16] = at 50.0 µM (retest, dose inferred, filed as 5.0)

For `Cc1ccc2c(/C=C/c3ccc(N(C)C)cc3)ccnc2c1C`, the growth inhibition ([1]; at 1.2 µM) was -44% (inactive), the growth inhibition ([1]; at 3.7 µM) was -45% (inactive) and the growth inhibition ([1]; at 11.0 µM) was -44% (inactive). For the same compound, the growth inhibition ([1]; at 33.0 µM) was -39% (inactive), the growth inhibition ([1]; at 100.0 µM) was 59% (inactive) and the growth inhibition ([2]; at 1.2 µM) was -22% (inactive). The growth inhibition ([2]; at 3.7 µM) was -30% (inactive), the growth inhibition ([2]; at 11.0 µM) was -15% (inactive) and the growth inhibition ([2]; at 33.0 µM) was 22% (inactive). For the same compound, the growth inhibition ([2]; at 100.0 µM) was 41% (inactive), the growth inhibition ([3]; at 1.2 µM) was -15% (inactive) and the growth inhibition ([3]; at 3.7 µM) was -41% (inactive). For the same compound, the growth inhibition [3, 15] was 9% (inactive), the growth inhibition ([3]; at 11.0 µM) was -20% (inactive) and the growth inhibition ([3]; at 33.0 µM) was 14% (inactive). For the same compound, the growth inhibition [3, 16] was 35% (inactive), the growth inhibition ([3]; at 50.0 µM) was 71.4% (active) and the growth inhibition ([3]; at 100.0 µM) was 67% (inactive). The growth inhibition ([4]; at 1.2 µM) was -27% (inactive), the growth inhibition ([4]; at 3.7 µM) was -33% (inactive) and the growth inhibition [4, 15] was -7% (inactive). For the same compound, the growth inhibition ([4]; at 11.0 µM) was -42% (inactive), the growth inhibition ([4]; at 33.0 µM) was -16% (inactive) and the growth inhibition [4, 16] was 21% (inactive). The growth inhibition ([4]; at 50.0 µM) was 84.8% (active), the growth inhibition ([4]; at 100.0 µM) was 58% (inactive) and the growth inhibition ([5]; at 1.2 µM) was -25% (inactive). For the same compound, the growth inhibition ([5]; at 3.7 µM) was -11% (inactive), the growth inhibition ([5]; at 11.0 µM) was -11% (inactive) and the growth inhibition ([5]; at 33.0 µM) was -6% (inactive). For the same compound, the growth inhibition ([5]; at 100.0 µM) was 77% (active), the growth inhibition [6, 15] was 33% (inactive) and the growth inhibition [6, 16] was 87% (active). For the same compound, the growth inhibition ([6]; at 50.0 µM) was 86.5% (active), the growth inhibition ([7]; at 1.2 µM) was 26% (inactive) and the growth inhibition ([7]; at 3.7 µM) was 34% (inactive). The growth inhibition ([7]; at 11.0 µM) was 26% (inactive), the growth inhibition ([7]; at 33.0 µM) was 39% (inactive) and the growth inhibition ([7]; at 100.0 µM) was 71% (active). The growth inhibition [8, 15] was 22% (inactive), the growth inhibition [8, 16] was 61% (inactive) and the growth inhibition ([8]; at 50.0 µM) was 29.9% (inactive). For the same compound, the growth inhibition ([9]; at 1.2 µM) was -8% (inactive), the growth inhibition ([9]; at 3.7 µM) was 7% (inactive) and the growth inhibition [9, 15] was 43% (inactive). For the same compound, the growth inhibition ([9]; at 11.0 µM) was 28% (inactive), the growth inhibition ([9]; at 33.0 µM) was 58% (inactive) and the growth inhibition [9, 16] was 81% (active). The growth inhibition ([9]; at 50.0 µM) was 79.5% (active), the growth inhibition ([9]; at 100.0 µM) was 84% (active) and the growth inhibition ([10]; at 1.2 µM) was -12% (inactive). The growth inhibition ([10]; at 3.7 µM) was -45% (inactive), the growth inhibition ([10]; at 11.0 µM) was -4% (inactive) and the growth inhibition ([10]; at 33.0 µM) was 63% (inactive). For the same compound, the growth inhibition ([10]; at 100.0 µM) was 86% (active), the growth inhibition ([11]; at 1.2 µM) was -26% (inactive) and the growth inhibition ([11]; at 3.7 µM) was -51% (inactive). For the same compound, the growth inhibition ([11]; at 11.0 µM) was -4% (inactive), the growth inhibition ([11]; at 33.0 µM) was 82% (active) and the growth inhibition ([11]; at 100.0 µM) was 87% (active). The growth inhibition [12, 15] was 1% (inactive), the growth inhibition [12, 16] was 14% (inactive) and the growth inhibition ([12]; at 50.0 µM) was 81.8% (active). The growth inhibition ([13]; at 1.2 µM) was 1% (inactive), the growth inhibition ([13]; at 3.7 µM) was -9% (inactive) and the growth inhibition ([13]; at 11.0 µM) was -12% (inactive). For the same compound, the growth inhibition ([13]; at 33.0 µM) was 29% (inactive) and the growth inhibition ([13]; at 100.0 µM) was 65% (inactive).
With `COc1ccc2nc(N/N=C/c3sccc3C)cc(C)c2c1` the growth inhibition ([1]; at 1.2 µM) was -39% (inactive), the growth inhibition ([1]; at 3.7 µM) was -32% (inactive) and the growth inhibition ([1]; at 11.0 µM) was -6% (inactive). For the same compound, the growth inhibition ([1]; at 33.0 µM) was 96% (active), the growth inhibition ([1]; at 100.0 µM) was 95% (active) and the growth inhibition ([2]; at 1.2 µM) was -18% (inactive). The growth inhibition ([2]; at 3.7 µM) was -19% (inactive), the growth inhibition ([2]; at 11.0 µM) was -21% (inactive) and the growth inhibition ([2]; at 33.0 µM) was 15% (inactive). For the same compound, the growth inhibition ([2]; at 100.0 µM) was 76% (active), the growth inhibition ([3]; at 1.2 µM) was -22% (inactive) and the growth inhibition ([3]; at 3.7 µM) was -27% (inactive). The growth inhibition [3, 15] was 4% (inactive), the growth inhibition ([3]; at 11.0 µM) was -12% (inactive) and the growth inhibition ([3]; at 33.0 µM) was 94% (active). The growth inhibition [3, 16] was 68% (inactive), the growth inhibition ([3]; at 50.0 µM) was 85.5% (active) and the growth inhibition ([3]; at 100.0 µM) was 94% (active). The growth inhibition ([4]; at 1.2 µM) was -13% (inactive), the growth inhibition ([4]; at 3.7 µM) was 4% (inactive) and the growth inhibition [4, 15] was -10% (inactive). For the same compound, the growth inhibition ([4]; at 11.0 µM) was 12% (inactive), the growth inhibition ([4]; at 33.0 µM) was 96% (active) and the growth inhibition [4, 16] was 56% (inactive). The growth inhibition ([4]; at 50.0 µM) was 87.5% (active), the growth inhibition ([4]; at 100.0 µM) was 95% (active) and the growth inhibition [6, 15] was 96% (active). For the same compound, the growth inhibition [6, 16] was 96% (active), the growth inhibition ([6]; at 50.0 µM) was 84.1% (active) and the growth inhibition ([7]; at 1.2 µM) was -2% (inactive). For the same compound, the growth inhibition ([7]; at 3.7 µM) was -6% (inactive), the growth inhibition ([7]; at 11.0 µM) was -1% (inactive) and the growth inhibition ([7]; at 33.0 µM) was 96% (active). For the same compound, the growth inhibition ([7]; at 100.0 µM) was 94% (active), the growth inhibition [8, 15] was 95% (active) and the growth inhibition [8, 16] was 95% (active). The growth inhibition ([8]; at 50.0 µM) was 81% (active), the growth inhibition ([9]; at 1.2 µM) was 12% (inactive) and the growth inhibition ([9]; at 3.7 µM) was 14% (inactive). For the same compound, the growth inhibition [9, 15] was 96% (active), the growth inhibition ([9]; at 11.0 µM) was 38% (inactive) and the growth inhibition ([9]; at 33.0 µM) was 98% (active). The growth inhibition [9, 16] was 98% (active), the growth inhibition ([9]; at 50.0 µM) was 86% (active) and the growth inhibition ([9]; at 100.0 µM) was 96% (active). For the same compound, the growth inhibition ([10]; at 1.2 µM) was 18% (inactive), the growth inhibition ([10]; at 3.7 µM) was 4% (inactive) and the growth inhibition ([10]; at 11.0 µM) was 27% (inactive). For the same compound, the growth inhibition ([10]; at 33.0 µM) was 98% (active), the growth inhibition ([10]; at 100.0 µM) was 96% (active) and the growth inhibition ([14]; at 1.2 µM) was 8% (inactive). For the same compound, the growth inhibition ([14]; at 3.7 µM) was -3% (inactive), the growth inhibition ([14]; at 11.0 µM) was 35% (inactive) and the growth inhibition ([14]; at 33.0 µM) was 97% (active). The growth inhibition ([14]; at 100.0 µM) was 92% (active), the growth inhibition ([11]; at 1.2 µM) was -30% (inactive) and the growth inhibition ([11]; at 3.7 µM) was -45% (inactive). For the same compound, the growth inhibition ([11]; at 11.0 µM) was -16% (inactive), the growth inhibition ([11]; at 33.0 µM) was 98% (active) and the growth inhibition ([11]; at 100.0 µM) was 95% (active). For the same compound, the growth inhibition [12, 15] was -5% (inactive), the growth inhibition [12, 16] was 83% (active) and the growth inhibition ([12]; at 50.0 µM) was 87.8% (active).
